Data: PubChem BioAssay (NCATS)
Results filed as inconclusive are left out. Calls of active or inactive are those of the source. The call rests on the fitted dose curve; in most records, active means well fitted inhibition curve with a large enough effect; inconclusive means small, poorly fitted or top-dose-only effect; inactive means flat fitted curve, though single readings scatter.

Target: Calcium and integrin-binding protein 1 (Homo sapiens) (UniProt Q99828)
Assay: Primary qHTS for Identification of Calcium Integrin Binding Protein 1 (CIB1) Competitor (AID 1508620);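 further: GST tagged CIB1 binding a fluorescein labelled alphaIIb integrin peptide tracer; top concentration of the series differs between compounds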
Conditions: CIB1-GST / FITC-alphaIIb peptide fluorescence polarization; series mostly up to 57.7 µM; activity change, negative = inhibition: at the top concentration
How it was run: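 Fluorescence polarization competition: CIB1-GST (1 uM final) preincubated with compound 15 min at room temperature, then FITC-labeled alphaIIb peptide (100 nM final) added for another 15 min. Polarization read at Ex 480/Em 540.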
On the % scale 0 is the no-effect control and ±100 the full control effect.

Calcium and integrin-binding protein 1 (Homo sapiens), sequence (Q99828 whole entry, looked up): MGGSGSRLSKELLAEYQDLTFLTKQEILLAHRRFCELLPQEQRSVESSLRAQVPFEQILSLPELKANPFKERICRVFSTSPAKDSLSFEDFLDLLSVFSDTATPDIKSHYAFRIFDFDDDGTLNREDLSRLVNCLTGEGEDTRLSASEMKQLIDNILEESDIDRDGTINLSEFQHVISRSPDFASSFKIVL

| SMILES | activity change, negative = inhibition | Potency |
| --- | --- | --- |
| C[C@@H]1C/C=C/C=C\C=C\C=C\[C@H](O[C@@H]2O[C@H](C)[C@@H](O)[C@H](N)[C@@H]2O)C[C@@H]2O[C@](O)(C[C@@H](O)C[C@H]3O[C@@H]3/C=C/C(=O)O1)C[C@H](O)[C@H]2C(=O)O | 1.59% [at 30.2 µM] (inactive) |  |
| CC1(C)CC2C(O)C3=C(CC(C)(O)C2C1)C(=O)OC3O (stereo not drawn) | -2.85% [at 114 µM] (inactive) |  |
| O=C1NCc2nc3ccccc3c(=O)n2C1Cc1c[nH]c2ccccc12 (stereo not drawn) | -3.41% (inactive) |  |
| CC1OC(OC2C(C)OC(OC3C(OC(=O)/C=C/c4ccc(O)cc4)C(CO)OC(OC4(COC(=O)/C=C/c5ccc(O)cc5)OC(CO)C(O)C4O)C3OC3OCC(O)(CO)C3O)C(O)C2O)C(O)C(O)C1O (stereo not drawn) | 0.727% [at 30.2 µM] (inactive) |  |
| C[C@H]1[C@H](C)CC[C@]2(C(=O)O)CC[C@]3(C(=O)O)C(=CCC4[C@@]5(C)CC[C@H](O[C@@H]6O[C@H](C)[C@@H](O)[C@H](O)[C@H]6O)C(C)(C)C5CC[C@]43C)[C@H]12 (stereo partly drawn) | 2.39% [at 30.2 µM] (inactive) |  |
| COc1cc(N2CCC(O)CC2)ccc1Nc1cc(Nc2ccccc2S(=O)(=O)C(C)C)c2cc[nH]c2n1 |  | inactive |
| C=C1C(OC(C)=O)C(=O)C2C(C)(C)C(OC(C)=O)CCC2(C)C1CC(OC(C)=O)/C(C)=C/COC(C)=O (stereo not drawn) | -2.52% (inactive) |  |
| COc1ccc2c(c1O)OC[C@H]1c3ccc(O)cc3O[C@@H]21 | -1.08% [at 114 µM] (inactive) |  |
| C[C@@H]1O[C@@H](O[C@H]2[C@H](OC(=O)[C@]34CCC(C)(C)C[C@H]3C3=CCC5[C@@]6(C)CC[C@H](O[C@@H]7O[C@H](CO[C@@H]8OC[C@H](O)[C@H](O)[C@H]8O)[C@@H](O)[C@H](O)[C@H]7O)C(C)(C)C6CC[C@@]5(C)[C@]3(C)C[C@H]4O)OC[C@@H](O)[C@@H]2O)[C@H](O)[C@H](O)[C@H]1O[C@@H]1OC[C@H](O)[C@H](O[C@@H]2OC[C@@H](O)[C@H](O)[C@H]2O)[C@H]1O (stereo partly drawn) | 0.282% [at 12.4 µM] (inactive) |  |
| OCCc1ccc(O[C@@H]2O[C@H](CO)[C@@H](O)[C@H](O)[C@H]2O)c(O)c1 | 1.65% (inactive) |  |
| C/C=C/C1=CC2=CC(=O)C(C)(O)C(OC(=O)c3c(C)cc(O)cc3O)C2CO1 (stereo not drawn) | -12.3% (inactive) |  |
| C/C=C1\[C@H](O[C@@H]2O[C@H](CO)[C@@H](O)[C@H](O)[C@H]2O)OC=C(C(=O)OC)[C@H]1CC(=O)OC | 2.15% (inactive) |  |
| CC12CC34C=CC(=O)C(C)(CCC(=O)O)C3C(CC1C4)O2 (stereo not drawn) | -0.0631% [at 114 µM] (inactive) |  |
| CC(=O)OC[C@]12[C@H](OC(C)=O)C(=O)[C@@H]3[C@@H](OC(C)=O)[C@@]14O[C@@]3(C)COC(=O)c1cccnc1[C@@H](C)[C@H](C)C(=O)O[C@@H]([C@H](OC(C)=O)[C@@H]2OC(C)=O)[C@]4(C)O | -2.6% [at 30.2 µM] (inactive) |  |
| C/C(=C\CCC(C(=O)O)C1CCC2(C)C3=C(CCC12C)C1(C)CCC(=O)C(C)(C)C1CC3)C(=O)O (stereo not drawn) | 0.831% (inactive) |  |
| Oc1ccc([C@H]2COc3cc(O)ccc3C2)cc1 | -0.443% [at 114 µM] (inactive) |  |
| CC(=O)OC[C@@]12[C@H](O)C[C@]3(C)C(=CCC4[C@@]5(C)CC[C@H](O[C@@H]6O[C@H](C(=O)O)[C@@H](O[C@@H]7O[C@H](CO)[C@@H](O)[C@H](O)[C@H]7O)[C@H](O)[C@H]6O[C@@H]6O[C@H](CO)[C@@H](O)[C@H](O)[C@H]6O)[C@](C)(CO)C5CC[C@]43C)[C@@H]1CC(C)(C)[C@@H](OC(C)=O)[C@@H]2O (stereo partly drawn) | 2.83% [at 30.2 µM] (inactive) |  |
| CC1=CCC2C(C)(CO)CCCC2(C)C1CC12OC1C(O)C(CO)=CC2O (stereo not drawn) | 3.87% (inactive) |  |
